Experimental data reported in PubChem BioAssay.
For some assays here: Potency and affinity values are given separately. Active and inactive are the calls of the source. Unless noted, how the calls were made is not given here.

How the values were obtained:
[1] = antimalarial activity against Dd2 strain (AID 2302;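 active means growth inhibition above 50% at the single 2 µM test dose, taken to imply half-maximal potency below 2 µM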;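 further: 0% = DMSO untreated growth and 100% = chloroquine plus artemisinin killed control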); details: P. falciparum Dd2 in RBCs, LDH growth readout, 72 h; at 2 µM; stronger effect = higher value
[2] = HepG2 cytotoxicity, primary screen, cytotoxicity control for P. falciparum antimalarial project, cell-based, ATP luminescence (AID 2303;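 active means inhibition above 50%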;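 further: 0% = DMSO wells and 100% = digitonin-killed cells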); details: HepG2 viability, 24-48 h, at 10 µM, stronger effect = higher value
[3] = target: L-lactate dehydrogenase (Plasmodium falciparum (isolate CDC / Honduras)) (UniProt Q27743); experiment: PfLDH activity inhibition – cell lysate, 3D7 strain, counter-screen for P. falciparum growth inhibition project (AID 2304);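 further: 0% = vehicle and 100% = reference inhibitor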; details: P. falciparum 3D7 crude extract, LDH APAD/NBT absorbance; at 2 µM; stronger effect = higher value
L-lactate dehydrogenase (Plasmodium falciparum (isolate CDC / Honduras)), sequence (Q27743 whole entry, looked up): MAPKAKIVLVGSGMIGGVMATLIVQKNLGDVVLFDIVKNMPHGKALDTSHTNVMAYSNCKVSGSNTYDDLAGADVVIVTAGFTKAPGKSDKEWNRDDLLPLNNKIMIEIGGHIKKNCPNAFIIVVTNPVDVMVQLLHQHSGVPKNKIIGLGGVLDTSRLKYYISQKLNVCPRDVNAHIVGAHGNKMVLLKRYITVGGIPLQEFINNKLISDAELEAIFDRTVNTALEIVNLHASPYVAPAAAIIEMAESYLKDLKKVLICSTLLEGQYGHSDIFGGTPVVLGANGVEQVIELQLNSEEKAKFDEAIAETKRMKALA

[4] = inhibition of 3D7 malaria parasite growth – strain 3D7 (AID 2306);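 further: 0% = DMSO wells and 100% = chloroquine plus artemisinin control wells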; details: P. falciparum 3D7 erythrocytic growth, LDH absorbance, 72 h; at 2 µM; stronger effect = higher value
[5] = target: Calcium-dependent protein kinase 1 (Plasmodium falciparum (isolate 3D7)) (UniProt P62344); experiment: PfCDPK1 kinase inhibitors, biochemical, TCAMS library (AID 1159585; cut-off not given, nearly all actives have IC50 up to about 0.98 µM;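 further: inhibitors leave more ATP so luminescence rises with inhibition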); details: recombinant PfCDPK1, Kinase-Glo ATP depletion luminescence
Calcium-dependent protein kinase 1 (Plasmodium falciparum (isolate 3D7)), sequence (P62344 whole entry, looked up): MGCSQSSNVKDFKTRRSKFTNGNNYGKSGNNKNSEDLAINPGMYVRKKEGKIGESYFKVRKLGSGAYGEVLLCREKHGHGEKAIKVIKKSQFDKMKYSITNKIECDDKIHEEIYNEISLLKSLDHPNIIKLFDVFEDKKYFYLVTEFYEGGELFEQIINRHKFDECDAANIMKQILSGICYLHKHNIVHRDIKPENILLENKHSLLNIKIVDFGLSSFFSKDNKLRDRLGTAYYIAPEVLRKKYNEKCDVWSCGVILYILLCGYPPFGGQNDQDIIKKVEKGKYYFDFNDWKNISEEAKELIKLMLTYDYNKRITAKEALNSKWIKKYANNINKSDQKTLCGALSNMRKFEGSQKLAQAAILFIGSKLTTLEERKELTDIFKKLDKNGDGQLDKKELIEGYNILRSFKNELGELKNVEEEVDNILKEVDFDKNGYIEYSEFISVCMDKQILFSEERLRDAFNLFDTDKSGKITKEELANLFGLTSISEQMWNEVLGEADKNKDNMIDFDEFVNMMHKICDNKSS

[6] = target: Plasmodium falciparum protein kinase 6 (PK6, PF3D7_1337100) (UniProt Q8IDW1); experiment: PfPK6 kinase inhibitors, biochemical, TCAMS library (AID 1159586); details: recombinant PfPK6, Kinase-Glo ATP depletion luminescence
Plasmodium falciparum protein kinase 6 (PK6, PF3D7_1337100), sequence (Q8IDW1 1-305): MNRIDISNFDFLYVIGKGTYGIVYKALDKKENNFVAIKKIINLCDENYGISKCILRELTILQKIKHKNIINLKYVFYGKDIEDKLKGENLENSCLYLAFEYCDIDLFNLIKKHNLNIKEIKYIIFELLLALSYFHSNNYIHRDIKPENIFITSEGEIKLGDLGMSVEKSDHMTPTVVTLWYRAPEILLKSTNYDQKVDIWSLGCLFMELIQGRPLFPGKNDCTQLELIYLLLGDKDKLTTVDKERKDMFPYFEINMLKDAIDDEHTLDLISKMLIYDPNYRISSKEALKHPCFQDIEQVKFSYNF

[7] = target: Protein kinase 7 (PK7), Plasmodium falciparum 3D7 (PF3D7_0213400) (UniProt Q7YTF7); experiment: inhibition of Plasmodium PK7 catalytic activity – biochemical, TCAMS antimalarial set, Kinase-Glo luminescence (AID 1159587); details: recombinant PfPK7, Kinase-Glo ATP depletion luminescence
Protein kinase 7 (PK7), Plasmodium falciparum 3D7 (PF3D7_0213400), sequence (Q7YTF7 1-343): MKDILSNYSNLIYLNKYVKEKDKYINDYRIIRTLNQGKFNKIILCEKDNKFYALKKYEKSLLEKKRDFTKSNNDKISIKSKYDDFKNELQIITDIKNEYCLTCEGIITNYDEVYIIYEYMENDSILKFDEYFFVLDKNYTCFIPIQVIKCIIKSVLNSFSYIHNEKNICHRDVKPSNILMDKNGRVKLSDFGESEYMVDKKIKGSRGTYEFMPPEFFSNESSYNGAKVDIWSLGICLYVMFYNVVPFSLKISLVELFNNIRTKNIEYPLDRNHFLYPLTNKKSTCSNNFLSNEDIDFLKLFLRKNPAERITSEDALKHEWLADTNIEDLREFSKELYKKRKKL

[8] = target: Calcium-dependent protein kinase 4 (Plasmodium falciparum (isolate 3D7)) (UniProt Q8IBS5); experiment: PfCDPK4 kinase inhibitors, biochemical, TCAMS library (AID 1159588; cut-off not given, nearly all actives have IC50 up to about 0.91 µM); details: recombinant PfCDPK4, Kinase-Glo ATP depletion luminescence
Calcium-dependent protein kinase 4 (Plasmodium falciparum (isolate 3D7)), sequence (Q8IBS5 whole entry, looked up): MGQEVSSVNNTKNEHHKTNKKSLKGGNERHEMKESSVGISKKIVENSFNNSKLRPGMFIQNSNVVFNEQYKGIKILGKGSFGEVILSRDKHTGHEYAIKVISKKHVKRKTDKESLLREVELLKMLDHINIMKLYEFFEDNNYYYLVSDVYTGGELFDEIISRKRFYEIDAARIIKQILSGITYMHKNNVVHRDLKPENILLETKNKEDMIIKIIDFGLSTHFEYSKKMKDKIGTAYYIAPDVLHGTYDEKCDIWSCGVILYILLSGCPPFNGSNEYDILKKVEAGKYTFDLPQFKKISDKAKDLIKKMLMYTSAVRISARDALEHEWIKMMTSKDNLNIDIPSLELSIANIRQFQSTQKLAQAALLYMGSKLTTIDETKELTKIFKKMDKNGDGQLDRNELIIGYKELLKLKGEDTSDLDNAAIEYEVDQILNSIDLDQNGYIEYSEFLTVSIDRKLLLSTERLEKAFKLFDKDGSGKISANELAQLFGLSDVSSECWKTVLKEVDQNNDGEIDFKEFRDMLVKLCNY

Cn1cncc1C(=O)Nc1cccc(-c2ccc(-c3nc4ccc(C(F)(F)F)cc4[nH]3)cc2)c1
inactive: inhibition [2] 4% | inhibition [3] 1% | outcome [5] | outcome [6] | outcome [7] | outcome [8]
active: growth inhibition [1] 98% | growth inhibition [4] 97%

O=C(NC1CCN(Cc2ccccc2)CC1)c1cc(-c2cccnc2)nc2ccc(Cl)cc12
active: growth inhibition [4] 97%
inactive: growth inhibition [1] 26% | inhibition [2] -3% | inhibition [3] 1% | outcome [5] | outcome [6] | outcome [7] | outcome [8]

CN1CCN(CC2(Nc3nccc(NCCc4cn(C)c5ccccc45)n3)CCCCC2)CC1
active: inhibition [2] 67% | growth inhibition [4] 91%
inactive: growth inhibition [1] 41% | inhibition [3] 2% | outcome [5] | outcome [6] | outcome [7] | outcome [8]

Cc1cccc2[nH]c(-c3cccc(-c4cccc(CNCCc5ccncc5)c4)c3)nc12
inactive: inhibition [2] 20% | inhibition [3] -2% | outcome [5] | outcome [6] | outcome [7] | outcome [8]
active: growth inhibition [1] 99% | growth inhibition [4] 101%

O=C(COC(=O)c1cccc(S(=O)(=O)N2CCc3ccccc32)c1)NNC(=O)c1cccs1
inactive: growth inhibition [1] 4% | inhibition [2] 4% | inhibition [3] 3% | outcome [5] | outcome [6] | outcome [7] | outcome [8]
active: growth inhibition [4] 96%

COc1cccc(CNc2ncc(-c3ccsc3)c(-c3nccs3)n2)c1
active: growth inhibition [1] 82% | growth inhibition [4] 89%
inactive: inhibition [2] 9% | inhibition [3] 3% | outcome [5] | outcome [6] | outcome [7] | outcome [8]

Cc1cccc2[nH]c(-c3ccc(-c4cccc(NC(=O)C(C)CN(C)C)c4)s3)nc12 (stereo not given)
active: growth inhibition [1] 69% | growth inhibition [4] 92%
inactive: inhibition [2] 12% | inhibition [3] 0% | outcome [5] | outcome [6] | outcome [7] | outcome [8]

Cn1nccc1C(=O)NCCNCc1ccc(-c2ccc(-c3nc4ccc(C(F)(F)F)cc4[nH]3)s2)cc1
inactive: inhibition [2] 48% | inhibition [3] -5% | outcome [5] | outcome [6] | outcome [7] | outcome [8]
active: growth inhibition [1] 99% | growth inhibition [4] 101%

CC(C)n1cc(CN2CCCC(C(=O)Nc3cccc(-c4cc5ccccc5[nH]4)c3)C2)cn1 (stereo not given)
inactive: inhibition [2] 34% | inhibition [3] -3% | outcome [5] | outcome [6] | outcome [7] | outcome [8]
active: growth inhibition [1] 65% | growth inhibition [4] 96%

COc1ccccc1-c1cc(C(=O)N2CCN(S(=O)(=O)c3ccc(C)cc3)CC2)[nH]n1
active: growth inhibition [1] 88% | growth inhibition [4] 88%
inactive: inhibition [2] -12% | inhibition [3] -4% | outcome [5] | outcome [6] | outcome [7] | outcome [8]

Cc1[nH]c(C)c(-c2ccc(OCc3ccc(F)cc3)cc2)c(=O)c1Cl
active: growth inhibition [1] 96% | growth inhibition [4] 95%
inactive: inhibition [2] -10% | inhibition [3] -1% | outcome [5] | outcome [6] | outcome [7] | outcome [8]

CN(C)CCNC(=O)c1ccc2c(c1)n(C1CCN(S(=O)(=O)c3ccc(-c4ccccc4)cc3)CC1)c(=O)n2CC1CCCCC1
inactive: inhibition [2] 47% | inhibition [3] -2% | outcome [5] | outcome [6] | outcome [7] | outcome [8]
active: growth inhibition [1] 66% | growth inhibition [4] 100%

Oc1ccc2nc(N3CCNCC3)nc(NCCCc3ccccc3)c2c1
inactive: growth inhibition [1] 0% | inhibition [2] 14% | inhibition [3] -4% | outcome [5] | outcome [6] | outcome [7] | outcome [8]
active: growth inhibition [4] 102%

CCOC(=O)c1cn(CC)c2cc(F)c(OC3C[C@@H]4CC[C@@]3(C)C4(C)C)cc2c1=O (stereo not given in full)
active: growth inhibition [1] 70% | growth inhibition [4] 91%
inactive: inhibition [2] -7% | inhibition [3] -1% | outcome [5] | outcome [6] | outcome [7] | outcome [8]

OC(CNc1ccnc(Nc2ccccc2)n1)c1ccc(C(F)(F)F)cc1 (stereo not given)
inactive: growth inhibition [1] 39% | inhibition [2] 3% | inhibition [3] -2% | outcome [5] | outcome [6] | outcome [7] | outcome [8]
active: growth inhibition [4] 101%

COc1ccc2nccc([C@@H](O)CN3CCC(NCCc4c[nH]c5ccccc45)CC3)c2c1
active: growth inhibition [1] 77% | growth inhibition [4] 98%
inactive: inhibition [2] 0% | inhibition [3] -7% | outcome [5] | outcome [6] | outcome [7] | outcome [8]

Cc1ccc(C(=O)N2CCc3cc4nccc(N5CCN6CCC[C@H]6C5)c4cc32)cc1
active: growth inhibition [4] 95%
inactive: growth inhibition [1] 13% | inhibition [2] 5% | inhibition [3] -5% | outcome [5] | outcome [6] | outcome [7] | outcome [8]

O=C(NC1CCN(Cc2ccccc2)CC1)c1ccc2c(=O)n(Cc3ccc(Cl)cc3)c(=S)[nH]c2c1
active: growth inhibition [1] 100% | growth inhibition [4] 101%
inactive: inhibition [2] 16% | inhibition [3] 5% | outcome [5] | outcome [6] | outcome [7] | outcome [8]

Fc1ccc(Nc2ccnc3cc(I)ccc23)c(Cl)c1
active: growth inhibition [4] 95%
inactive: growth inhibition [1] 24% | inhibition [2] 35% | inhibition [3] 1% | outcome [5] | outcome [6] | outcome [7] | outcome [8]

COc1ccc(CNCc2ccc(-c3ccc(-c4nc5ccc(F)cc5[nH]4)cc3)cc2)cc1
inactive: inhibition [3] 5% | outcome [5] | outcome [6] | outcome [7] | outcome [8]
active: growth inhibition [1] 83% | inhibition [2] 70% | growth inhibition [4] 99%

COCCNCc1cccc(-c2cc3nccc(Nc4ccc(Oc5ccccc5)cc4)c3cc2Cl)c1
inactive: inhibition [2] -8% | inhibition [3] 1% | outcome [5] | outcome [6] | outcome [7] | outcome [8]
active: growth inhibition [1] 99% | growth inhibition [4] 99%

CC(Oc1cccc(Cl)c1)C(=O)N1CCc2ccccc21 (stereo not given)
active: growth inhibition [1] 77% | growth inhibition [4] 94%
inactive: inhibition [2] 4% | inhibition [3] -1% | outcome [5] | outcome [6] | outcome [7] | outcome [8]

Cc1cc(Cl)c(Cl)cc1NC(=O)Nc1cccc(C(F)(F)F)c1
active: growth inhibition [1] 99% | growth inhibition [4] 93%
inactive: inhibition [2] 1% | inhibition [3] -1% | outcome [5] | outcome [6] | outcome [7] | outcome [8]

O=C(NCCCCN1CCC(c2ccc3c(c2OCc2ccncc2)CCCC3)CC1)c1ccc(-c2ccc(C(F)(F)F)cc2)cc1
active: growth inhibition [1] 92% | inhibition [2] 96% | growth inhibition [4] 101%
inactive: inhibition [3] 3% | outcome [5] | outcome [6] | outcome [7] | outcome [8]

COc1ccc(Nc2ncc3c(-c4cccc(NC(=O)c5ccc(N)cc5)c4)c[nH]c3n2)cc1OC
active: inhibition [2] 83% | growth inhibition [4] 84%
inactive: growth inhibition [1] 31% | inhibition [3] -3% | outcome [5] | outcome [6] | outcome [7] | outcome [8]

CCCc1cc(Cc2cnc(N)nc2N)cc(CCC)c1OCCCC(=O)OCC
inactive: growth inhibition [1] -5% | inhibition [2] -8% | inhibition [3] -2% | outcome [5] | outcome [6] | outcome [7] | outcome [8]
active: growth inhibition [4] 94%

Clc1ccc2c(NCCCCCCCCNc3ccnc4cc(Cl)ccc34)ccnc2c1
inactive: inhibition [2] 2% | inhibition [3] 4% | outcome [5] | outcome [6] | outcome [7] | outcome [8]
active: growth inhibition [1] 96% | growth inhibition [4] 99%

COc1ccc2ncc(F)c(CCN3C[C@H](CNCc4ccccc4)[C@H](O)C3)c2n1
active: growth inhibition [4] 89%
inactive: growth inhibition [1] 22% | inhibition [2] 19% | inhibition [3] 8% | outcome [5] | outcome [6] | outcome [7] | outcome [8]

COc1ccc(CC(Cc2ccc(OC)cc2)NCC(O)c2cccc(Cl)c2)cc1 (stereo not given)
inactive: inhibition [2] 11% | inhibition [3] -4% | outcome [5] | outcome [6] | outcome [7] | outcome [8]
active: growth inhibition [1] 98% | growth inhibition [4] 100%

Cc1cccc2[nH]c(-c3cccc(-c4ccc(NC(=O)Cc5ccon5)cc4)c3)nc12
active: growth inhibition [4] 87%
inactive: growth inhibition [1] 38% | inhibition [2] 34% | inhibition [3] 2% | outcome [5] | outcome [6] | outcome [7] | outcome [8]

COc1ccc2ccccc2c1C=NNc1ccnc2ccc(F)cc12
active: growth inhibition [4] 87%
inactive: growth inhibition [1] 10% | inhibition [2] 11% | inhibition [3] -2% | outcome [5] | outcome [6] | outcome [7] | outcome [8]

CCC(C)NS(=O)(=O)c1ccc2nc(Nc3ccc(C)c(Cl)c3)n(C(C)C(C)C)c2c1 (stereo not given)
active: growth inhibition [1] 98% | growth inhibition [4] 98%
inactive: inhibition [2] 22% | inhibition [3] 1% | outcome [5] | outcome [6] | outcome [7] | outcome [8]

CS(=O)(=O)Nc1ccc2[nH]cc(C3CCN(CCCCCNC(=O)/C=C/c4ccc(Cl)c(Cl)c4)CC3)c2c1
inactive: growth inhibition [1] 0% | inhibition [2] 1% | inhibition [3] 5% | outcome [5] | outcome [6] | outcome [7] | outcome [8]
active: growth inhibition [4] 101%

Cc1cc(Nc2ccccc2)nc(NCCOc2ccccc2)n1
active: growth inhibition [4] 100%
inactive: growth inhibition [1] 48% | inhibition [2] -5% | inhibition [3] -1% | outcome [5] | outcome [6] | outcome [7] | outcome [8]

COc1cccc(CNC(=O)NC2CCN(c3ccnc(Nc4cc(OC)c(OC)c(OC)c4)n3)C2)c1 (stereo not given)
active: growth inhibition [1] 84% | growth inhibition [4] 93%
inactive: inhibition [2] 15% | inhibition [3] -6% | outcome [5] | outcome [6] | outcome [7] | outcome [8]

COc1cc(Cc2cnc(NCCN3CCNCC3)nc2N)ccc1OCc1ccc(C(F)(F)F)cc1
active: growth inhibition [4] 98%
inactive: growth inhibition [1] 4% | inhibition [2] 12% | inhibition [3] 4% | outcome [5] | outcome [6] | outcome [7] | outcome [8]

O=c1cc(NCCCNCc2cccc3c2OC(F)(F)O3)[nH]c2ccccc12
active: growth inhibition [4] 88%
inactive: growth inhibition [1] 15% | inhibition [2] 4% | inhibition [3] 7% | outcome [5] | outcome [6] | outcome [7] | outcome [8]

COc1ccc(NC(=O)Nc2cc(C)nc3cccnc23)cc1Cn1ccnc1
inactive: growth inhibition [1] 41% | inhibition [2] 12% | inhibition [3] -3% | outcome [5] | outcome [6] | outcome [7] | outcome [8]
active: growth inhibition [4] 100%

CCCCn1c(SC(C)C)nc2c(c1=O)C1(CCCCC1)Cc1ccccc1-2
inactive: inhibition [2] 1% | inhibition [3] -2% | outcome [5] | outcome [6] | outcome [7] | outcome [8]
active: growth inhibition [1] 60% | growth inhibition [4] 99%

Cc1[nH]cnc1CSCCNC(=NCCCCCCCCN=C(NC#N)NCCSCc1nc[nH]c1C)NC#N
inactive: growth inhibition [1] 48% | inhibition [2] 1% | inhibition [3] 0% | outcome [5] | outcome [6] | outcome [7] | outcome [8]
active: growth inhibition [4] 81%
